# The sample as a whole holds a higher share of hits than the screen did.
# Pf apPOL block: Pf-apPOL DNA polymerase inhibition. 0.25% of 210,000 active. inhibition, % at 10 µM. Recombinant Pf-apPOL, molecular beacon fluorescence, 1.5 h
# mHTT-CaM PPI inh: disrupts binding of mutant huntingtin to calmodulin; P42858; AlphaScreen His-mHTT/GST-CaM binding, luminescence; inhibition, % at 15 µM; 3.6% of 190,000 active
# A number is an active result; . = inactive; / = no result given. Rule as the data show it: active = inhibition above about 50%; inactive = the rest.
SMILES,Pf apPOL block,mHTT-CaM PPI inh
O=C(Nc1ccc(F)cc1)c1ccc(C(=O)Nc2ccc(F)cc2)cc1,.,.
O=C(c1cc(-c2ccncc2)nc2ccccc12)N1CCN(c2cccc(Cl)c2)CC1,.,91
CN(C(=O)c1ccc2c(c1)N(S(C)(=O)=O)CC2)c1ccccc1Cl,.,.
O=C(NCc1cnccn1)c1ccnc(N2CCNC(c3ccccc3)C2)c1 (configuration not stated),.,70
CCSc1nnc2c(n1)OC(c1ccccc1OC)N(C(C)=O)c1ccccc1-2 (configuration not stated),.,.
O=C(c1ccc(F)cc1)N1CCC(n2c(-c3ccco3)nc3cccnc32)C1 (configuration not stated),.,.
O=C(C[C@H]1C(=O)N(Cc2cccnc2)C[C@@H]1Cc1ccccc1)Nc1ccc(Br)cc1,.,.
O=C(CN1CCN(CC(=O)Nc2ccc(F)c(F)c2)CC1)Nc1ccc(Cl)cc1,.,.
CCOc1ccccc1CN1CCc2nc(Nc3ccc(OC)cc3OC)ncc2C1,.,55
Cc1cc(C)c(CSc2nc(N)cc(=O)[nH]2)c(C)c1,.,.
CC(=O)NC(=O)c1cc2cc([N+](=O)[O-])ccc2oc1=Nc1cccc(C)c1,.,.
Cc1ccccc1C(=O)Nc1cccc(N=Cc2cc(Cl)cc([N+](=O)[O-])c2O)c1,.,.
CCOc1cccc2nnc(NC(=O)c3ccc(C(F)(F)F)cc3)n12,.,.
CC1(C)Cc2c(sc3nc(Nc4ccccc4)n(N)c(=O)c23)CO1,.,53
Cc1ccc(NC(=O)Cc2cn3cc(F)ccc3n2)c(C)c1,.,.
Cc1cccc(N2CCN(C(=O)Cc3nnc(-c4sccc4C)o3)CC2)c1,.,.
Cc1ccc(/C=C(/C#N)C(N)=S)s1,/,.
C#CCOCC1CCN(C(=O)Nc2ccc(Cl)c(Cl)c2)CC1,.,.
O=C1C2=C(Nc3ccccc3SC2c2ccccc2)c2ccccc21 (configuration not stated),/,73
CCn1cc2c(c1-c1ccc(OC)cc1)c(=O)n(C)c(=O)n2C,54,.
O=C1c2ccccc2-c2c1cccc2C(=O)N1CCOCC1,.,.
O=C(NCc1ccc(F)c(Cl)c1)c1cc2c(s1)CCN(C(=O)c1ccccc1)C2,.,.
O=C1OC(c2ccc(Oc3ccccc3)cc2)=C/C1=C\c1ccco1,.,78
Nc1cc(Oc2ccc(O)c(N)c2)ccc1O,.,90.2
Cc1ccc(NC(=O)c2cnn3c(C(F)(F)F)cc(-c4ccco4)nc23)cc1Cl,.,.
SMILES,Pf apPOL block,mHTT-CaM PPI inh
CCOc1ccc(CNC(=O)CN2C(=O)C3CCCN3C(=O)c3cc(C)ccc32)cc1 (configuration not stated),.,.
O=C1OC(c2ccccc2Cl)=N/C1=C/c1ccc2c(c1)OCO2,.,.
Cc1ccc(C2=N/C(=C/c3ccccc3C(F)(F)F)C(=O)O2)cc1,.,.
O=C(Cc1nc(-c2ccccn2)n[nH]1)Nc1ccc(F)c(F)c1,.,86
CCC1CN(C(=O)Nc2cc(OC)ccc2OC)c2ccccc2O1 (configuration not stated),.,.
Cc1[nH]c2c(c1C)C(=O)CC(C)(C)C2,/,68
Cc1ccc(-c2csc(/C(C#N)=C/c3cccc(O)c3)n2)cc1,.,97.1
COC(=O)c1ccc(Oc2coc3c4c(ccc3c2=O)OCN(Cc2ccccn2)C4)cc1,.,100.2
CCN(CC)c1ccc(C2N(c3cc(Cl)ccc3OC)C(=O)C3CCCN32)cc1 (configuration not stated),.,75
CS(=O)(=O)c1ccsc1,.,/
CC(C)(C)NC(=O)N1CC(c2nc(-c3cccnc3)no2)C2(CCOCC2)C1 (configuration not stated),.,.
CC(C)c1ccc(N2C(=O)CN(Cc3ccccc3)C3CS(=O)(=O)CC32)cc1 (configuration not stated),.,.
CN(C)c1ccc2[nH]c3c(C(=O)O)cc(=O)c(=O)c=3oc2c1,/,67

# Screening results (PubChem)
